Screens: PubChem BioAssay, The Scripps Research Institute Molecular Screening Center
TTR transcr act – increases transthyretin transcription | SH-SY5Y TTR promoter Gaussia luciferase, luminescence; 100% = recombinant luciferase protein wells | activation, % at 16.7 µM | 1.3% of 92,000 active;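 active = activation above the mean of all tested compounds plus 3 SD, cut at about 9.5% in these data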;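 note: cells exposed to compounds for one day before reading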
TTR inh HuH7 – decreases TTR transcription in HuH7 cells in activator counter-screen | shares compounds with TTR transcr act | HuH7 TTR promoter-Gaussia luciferase reporter, luminescence | inhibition, % at 16.7 µM | 4% of 1,100 active | AID 1117279;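 active = average inhibition above the solvent-only control wells' mean plus 3 SD, cut at about 15% in these data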;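 note: inhibitors lower well luminescence so higher value means more inhibition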
TTR act confirm – human TTR transcription activation, confirmation | 1,100 tested, under 10 active | SHSY5Y TTR promoter Gaussia luciferase, luminescence; 100% = purified Lucia enzyme wells, no cells | AID 1117280 | activation, % at 16.7 µM | shares compounds with TTR transcr act;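 active = mean activation above a set limit taken from the earlier primary screen, cut at about 11% in these data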
Large screens that a line does not name were inactive (follow-up assays come after a bar, where shown). Only a selection was taken, and hits are over-represented in it overall.

COc1ccc(OCC(=O)Nc2ccc(N3CCCCC3)cc2)cc1	none
Cc1ccc(NC(=O)C2CCN(S(=O)(=O)c3c(C)n[nH]c3C)CC2)c(C)c1	none
Cc1cc(C)c(/C([O-])=C(/C(=S)Nc2ccc(SC(F)F)cc2)[n+]2ccccc2)cc1C	none
Cc1ccc(CN(C)C[C@H]2OCc3cnnn3CCCC(=O)N([C@H](C)CO)C[C@@H]2C)cc1	none
N#Cc1c(-c2cccc(Cl)c2)[nH]c(=S)[nH]c1=O	none
CC(=O)Nc1nc(-c2ccc(Cl)cc2)nc(C)c1C(C)=O	TTR transcr act 36 | TTR inh HuH7 inactive | TTR act confirm inactive
CSc1ccccc1NC(=O)CN(C)CC(=O)Nc1ccccc1C(F)(F)F	TTR transcr act 12 | TTR inh HuH7 inactive | TTR act confirm inactive
CCC[C@H]1[C@@H](NC(=O)c2ccc(N(C)C)cc2)CC[C@@]23CCCN2C(=O)CCC[C@@H]13	none
Nn1c(SCC(=O)Nc2ccc3c(c2)OCO3)nncc1=O	none
COc1ccc(CN(C)CC(=O)Nc2ccccc2C(F)(F)F)cc1	none
O=C(CNC(=O)c1[nH]cnc1C(=O)NC(c1ccccc1)c1ccccc1)OCc1ccccc1	TTR transcr act 10.7 | TTR inh HuH7 inactive | TTR act confirm inactive
COc1ccc(NC(=O)CSCc2ccc(C#N)cc2)c(OC)c1	none
O=C(NNc1nc2ccccc2nc1C(F)(F)F)c1ccccc1	TTR transcr act 10.3 | TTR inh HuH7 inactive | TTR act confirm inactive
O=C(Cc1ccc(F)cc1)NC1CCSC1=O (configuration not stated)	none
COc1ccc(C(=O)N/C(=C\c2cn(S(=O)(=O)N(C)C)c3ccccc23)C(=O)N2CCOCC2)cc1	none
O=C(c1ccc(COc2ccccc2Cl)o1)N1CCCC1	TTR transcr act 10.4 | TTR inh HuH7 inactive | TTR act confirm inactive
O=C(NCC(c1ccccc1)c1ccccc1)[C@H](Cc1ccccc1)NC1(C(=O)NC2CCCCC2)CCOCC1	none
O=C(CCNC(=O)c1ccccc1Cl)Nc1cc(S(=O)(=O)N2CCOCC2)ccc1N1CCCC1	none
O=C(OCc1ccccc1)N1CCC2CC1c1cc(NCCc3ccccc3)ccc12 (configuration not stated)	none
COC(=O)CC1C(=O)NCCN1C(=S)Nc1cccc(C)c1 (configuration not stated)	none
Cc1ccnc2c(N3C(=O)C4C5C=CC(C5)C4C3=O)cccc12 (configuration not stated)	TTR transcr act 9.8 | TTR inh HuH7 inactive | TTR act confirm inactive
CCOC(=O)c1c(C)n(C)c2ccc(OCCN(C)C)cc12	none
COc1ccc(C(=O)Nc2cccc([N+](=O)[O-])c2)cc1Br	TTR transcr act 15 | TTR inh HuH7 inactive | TTR act confirm inactive
COC(=O)[C@]1(CC(C)C)N[C@H](c2ccc(-c3ccc(F)cc3)c(OC)c2)[C@@H]2C(=O)N(C)C(=O)[C@@H]21	TTR transcr act 13 | TTR inh HuH7 inactive | TTR act confirm inactive
O=C(COc1ccc(F)cc1Cl)Nc1nnc(-c2ccc(F)c(F)c2)o1	none
Cc1nn(-c2ccccc2)c(C)c1C(=O)NCCc1ccccc1	none
Cc1ccccc1Cn1ccc2ccc(-c3ccc4ccn(Cc5ccccc5)c4c3)cc21	none
O=c1[nH]c2cc3c(cc2cc1C(c1nnnn1Cc1ccccc1)N1CCCc2ccccc21)OCO3 (configuration not stated)	none
COc1ccc(C2=CCCCCC2)cc1OC	none
S=c1[nH]nc(-c2ccccc2)n1Cc1ccccc1	none
CC(C)CN1C(=O)C[C@]2(C(=O)N(C)c3ccc(NC(=O)C(F)(F)F)cc32)C1c1ccccc1 (some centres not stated)	none
C[n+]1ccc(/C=N/Nc2nc(Cl)c(C#N)c(Cl)c2Cl)cc1	none
O=C(O)CC1c2ccccc2CCN1S(=O)(=O)c1cccs1 (configuration not stated)	none
Cc1cccc(C(=O)NCC(=O)N2CCN(c3ccccn3)CC2)c1	none
COc1cc(C#N)ccc1OCC(=O)NCCC1=CCCCC1	none
COc1cccc(C(=O)NOCc2ccccc2)c1OC	none
N/C(CCN1CCOCC1)=N/O	TTR transcr act 10.2 | TTR inh HuH7 inactive | TTR act confirm inactive
COc1ccc(/C=N/NC(=O)c2cccc(OC(F)(F)C(F)F)c2)c(OC)c1OC	none
Cc1cc2cc(CCNC(=O)CCc3ccccc3)c(=O)[nH]c2cc1C	none
COc1cc(C2c3[nH]c4ccccc4c3CC3COC(=O)N32)cc(OC)c1O (configuration not stated)	none
COc1ccc(NC(=O)CC2C(=O)NCCN2C(=O)Nc2ccc(C(F)(F)F)cc2)cc1 (configuration not stated)	none
CC(NC(=O)Cn1nc(C(F)(F)F)c2c1CCC2)c1ccccc1 (configuration not stated)	none
COc1ccc(-c2coc(CCC(=O)N3CCN(c4cc(C)ccc4C)CC3)n2)cc1	none
C/C=C/C=C\C(=O)Nc1cccc(C2=NOC3(C2)C[C@@H](C(N)=O)N(C(=O)/C(C)=C/C)C3)c1 (some centres not stated)	none
O=C(CSc1nnc(CNC(=O)c2ccccc2)o1)NCc1ccc2c(c1)OCO2	TTR transcr act 17 | TTR inh HuH7 inactive | TTR act confirm inactive
O=C(Nc1ccc(Cl)cc1Cl)O[C@@H]1CC[C@@]23CCCN2C(=O)CCC[C@H]3C1	none
Cc1cc(C)cc(-n2ccn(CC(=O)NCCc3ccccc3)c(=O)c2=O)c1	none
O=C(Nc1cccc(C(F)(F)F)c1)O[C@@H]1CC[C@@]23CCCN2C(=O)CCC[C@H]3C1	none
CCOC(=O)N1CCN(c2cc(=O)n(-c3ccccc3C)c(=O)[nH]2)CC1	none
COc1ccc(NC(=O)CCc2nc(-c3ccccc3F)no2)cc1	TTR transcr act 9.9 | TTR inh HuH7 inactive | TTR act confirm inactive
c1ccc(C2CCC3(CC2)CCC3NCc2cccs2)cc1 (configuration not stated)	none
Cc1ccc(CCNC(=O)C2CCC(CNc3c(N4CCC(C)CC4)c(=O)c3=O)CC2)cc1 (configuration not stated)	TTR transcr act 22.6 | TTR inh HuH7 inactive | TTR act confirm inactive
C[C@]12C(=O)N(c3cccc(Cl)c3)C(=O)N1[C@@H]1c3ccccc3OC[C@@H]1[C@H]2c1ccccc1	none
O=C(c1ccc(Cl)s1)N1CCN(S(=O)(=O)c2ccc(Cl)cc2)CC1	none
O=C(Nc1ccc(NC(=O)c2ccccc2Cl)c(Cl)c1)c1ccccn1	none
Cc1ccc(C(=O)OCC(=O)NCc2cccs2)cc1	TTR transcr act 11 | TTR inh HuH7 inactive | TTR act confirm inactive
CCOC(=O)c1cc(-c2ccc(F)cc2)n(CCC(=O)NC2CCN(Cc3ccccc3)CC2)c1C	none
C[C@H]1[C@H](NC(=O)c2ccc(Cl)c(C(F)(F)F)c2)CC[C@@]23CCCN2C(=O)CCC[C@@H]13	none
Cn1nccc1NS(=O)(=O)c1ccc(NC(=O)C(F)(F)F)cc1	none
Cc1onc(C(=O)N2CCN(C(c3ccc(F)cc3)c3ccc(F)cc3)CC2)c1[N+](=O)[O-]	none
c1ccc(Nc2ncnc3[nH]ncc23)cc1	none
COc1cc(S(=O)(=O)NC2CCCCC2C)ccc1Cl (configuration not stated)	none
O=S1(=O)CC(N2CCC(Cc3ccccc3)CC2)CN1Cc1ccc(F)cc1 (configuration not stated)	none
Clc1ccc(OCCOc2ccc(Br)nc2Br)c(Cl)c1	none
COc1cc(Cn2cc([C@]34C[C@H]5C(=O)N(C)CC(=O)N5[C@H]3N(S(=O)(=O)c3ccccc3)c3ccccc34)c3ccccc32)cc(OC)c1	none
